This passage reports composite z-score and z-score results from PubChem BioAssay.

The test system of assay [1] is PRMT1 (protein arginine N-methyltransferase 1). Kind of assay: PRMT1 binders on small-molecule microarrays, primary screen, biochemical, small-molecule microarray, 635 nm fluorescence (AID 1088).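 Further: binding of Prmt1 protein to compounds spotted on small-molecule microarray slides.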 To be noted: small-molecule microarray binding, higher = more signal.
A short description of assay [2]: yeast growth modulation, basal conditions, primary screen, YJM789 clinical isolate, OD600, 24 h (AID 1089).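 Further: growth of clinical yeast isolate S. cerevisiae YJM 789 seeded 1000 cells per well; test concentration not given here.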 Particulars: S. cerevisiae YJM789 growth, higher = more signal, called active from +8 up or from −8 down.
The nature of assay [3]: fission yeast growth modulation, primary screen, strain 972, OD600, 24 h, no modulator (AID 1090).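 Further: basal condition with compound alone and no growth modifier present; test concentration not given here.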 To be noted: S. pombe 972 growth, higher = more signal, called active from +8 up or from −8 down.
Assay [4] can be described thus: S. cerevisiae growth modulation with rapamycin, primary screen, strain BY4716, OD600, 96 h (AID 1091). Further: test concentration not given here. Particulars: higher = more signal, called active from +8 up or from −8 down.
Assay [5] concerns the target Torsin-1A-interacting protein 2 (Homo sapiens) (UniProt Q8NFQ8). In words: LULL1 binders on small-molecule microarray, primary screen, cell lysate, human LULL1 lysate, 635/667 nm fluorescence (AID 1092).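 Further: probe is lysate of COS7 cells overexpressing human LULL1; score merges per-feature 667 nm fluorescence with signal-to-noise.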 Particulars: hLULL1 lysate binding, 635 nm fluorescence, higher = more signal.
A short description of assay [6]: E. coli growth modulation, two-sided OD650, primary screen, E. coli filamentation project, strain DRC41, 24 h (AID 1093).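 Further: MC1000 strain lacking acrAB efflux and sulA so SOS filamentation is blocked; test concentration not given here.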 To be noted: OD650, 24 h, higher = more signal, called active from +8 up or from −8 down.
Assay [7] can be described thus: small-molecule microarray binders of probe aLefty2, primary screen, biochemical, biotinylated probe, 635/667 nm fluorescence (AID 1094).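 Further: score merges spot fluorescence near 667 nm with spot signal-to-noise ratio.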 To be noted: higher = more signal.
Assay [8] concerns Noggin (protein binding on small-molecule microarray). Kind of assay: Noggin binders on small-molecule microarray, primary screen, biochemical, 635/667 nm fluorescence (AID 1095).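 Further: score merges 667 nm feature fluorescence with signal to noise over triplicate slides.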 To be noted: 635 nm fluorescence, higher = more signal.
For assay [9], the target named is Neurogenic locus notch homolog protein 3 (Homo sapiens) (UniProt Q9UM47). In words: NOTCH3 binders on small-molecule microarray, primary screen, biochemical, 635/667 nm fluorescence (AID 1096). To be noted: NOTCH3 binding, 635 nm fluorescence, higher = more signal.
Neurogenic locus notch homolog protein 3 (Homo sapiens), sequence (Q9UM47 whole entry, looked up): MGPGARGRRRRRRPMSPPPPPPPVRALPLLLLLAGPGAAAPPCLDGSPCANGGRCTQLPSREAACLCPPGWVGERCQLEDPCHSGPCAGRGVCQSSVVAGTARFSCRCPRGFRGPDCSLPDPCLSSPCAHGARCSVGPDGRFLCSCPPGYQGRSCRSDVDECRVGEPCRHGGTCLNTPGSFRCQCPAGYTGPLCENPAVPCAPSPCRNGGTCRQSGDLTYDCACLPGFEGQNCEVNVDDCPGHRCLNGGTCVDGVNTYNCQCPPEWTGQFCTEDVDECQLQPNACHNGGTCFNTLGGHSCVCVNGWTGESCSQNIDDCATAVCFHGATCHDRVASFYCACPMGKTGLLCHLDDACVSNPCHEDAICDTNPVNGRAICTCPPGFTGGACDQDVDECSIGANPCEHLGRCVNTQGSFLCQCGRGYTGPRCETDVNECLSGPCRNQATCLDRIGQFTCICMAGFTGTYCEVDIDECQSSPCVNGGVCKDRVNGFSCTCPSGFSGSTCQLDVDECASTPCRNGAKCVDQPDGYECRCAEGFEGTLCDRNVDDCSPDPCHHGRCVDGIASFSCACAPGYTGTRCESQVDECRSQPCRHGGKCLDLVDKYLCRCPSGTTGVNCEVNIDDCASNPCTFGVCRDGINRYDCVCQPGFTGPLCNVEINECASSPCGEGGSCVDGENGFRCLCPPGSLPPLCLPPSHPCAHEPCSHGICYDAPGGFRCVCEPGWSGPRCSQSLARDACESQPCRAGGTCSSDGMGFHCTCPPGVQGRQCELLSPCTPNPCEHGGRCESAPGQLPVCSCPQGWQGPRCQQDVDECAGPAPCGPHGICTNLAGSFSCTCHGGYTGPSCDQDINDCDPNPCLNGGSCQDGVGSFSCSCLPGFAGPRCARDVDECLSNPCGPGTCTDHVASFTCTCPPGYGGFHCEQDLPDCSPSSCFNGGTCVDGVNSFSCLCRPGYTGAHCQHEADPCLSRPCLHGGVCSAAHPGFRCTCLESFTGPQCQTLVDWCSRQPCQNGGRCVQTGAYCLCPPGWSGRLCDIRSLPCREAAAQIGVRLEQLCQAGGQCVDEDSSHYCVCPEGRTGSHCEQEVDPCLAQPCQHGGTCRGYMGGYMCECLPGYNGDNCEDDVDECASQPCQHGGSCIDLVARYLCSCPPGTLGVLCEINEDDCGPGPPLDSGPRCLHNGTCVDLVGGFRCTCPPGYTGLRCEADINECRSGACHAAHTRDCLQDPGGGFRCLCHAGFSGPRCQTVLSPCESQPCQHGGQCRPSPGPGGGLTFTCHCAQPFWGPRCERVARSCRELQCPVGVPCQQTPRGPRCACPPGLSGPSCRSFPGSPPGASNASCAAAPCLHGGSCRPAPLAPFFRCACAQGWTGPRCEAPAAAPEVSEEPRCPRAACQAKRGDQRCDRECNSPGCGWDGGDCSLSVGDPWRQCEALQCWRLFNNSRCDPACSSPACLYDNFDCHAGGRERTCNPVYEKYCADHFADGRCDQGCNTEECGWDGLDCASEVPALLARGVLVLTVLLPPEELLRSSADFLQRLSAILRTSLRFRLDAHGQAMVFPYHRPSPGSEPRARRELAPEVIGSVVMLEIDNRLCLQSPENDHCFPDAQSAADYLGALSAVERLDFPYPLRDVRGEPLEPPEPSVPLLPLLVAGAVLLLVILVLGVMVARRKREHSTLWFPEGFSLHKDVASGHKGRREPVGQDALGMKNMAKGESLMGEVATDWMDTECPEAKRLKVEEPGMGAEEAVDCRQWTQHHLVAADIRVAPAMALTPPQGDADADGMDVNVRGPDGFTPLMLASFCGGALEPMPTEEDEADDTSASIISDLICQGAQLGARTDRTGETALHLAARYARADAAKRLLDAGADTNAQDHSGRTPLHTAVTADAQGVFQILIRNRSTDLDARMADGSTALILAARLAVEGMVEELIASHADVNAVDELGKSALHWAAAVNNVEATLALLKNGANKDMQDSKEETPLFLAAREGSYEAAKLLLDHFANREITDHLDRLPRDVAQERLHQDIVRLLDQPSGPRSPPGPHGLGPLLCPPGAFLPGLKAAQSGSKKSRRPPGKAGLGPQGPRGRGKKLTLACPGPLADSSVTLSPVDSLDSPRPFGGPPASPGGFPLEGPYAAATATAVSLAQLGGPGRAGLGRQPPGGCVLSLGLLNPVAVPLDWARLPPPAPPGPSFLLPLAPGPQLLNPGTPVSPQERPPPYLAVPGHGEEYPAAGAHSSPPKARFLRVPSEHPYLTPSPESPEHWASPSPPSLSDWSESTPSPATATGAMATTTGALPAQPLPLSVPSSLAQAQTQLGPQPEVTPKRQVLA
Assay [10] is described as follows: small-molecule microarray binders of probe aEGFR, primary screen, biochemical, biotinylated probe, 635/667 nm fluorescence (AID 1097).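 Further: probe is a biotinylated anti-EGFR antibody binding compounds printed on slides; score combines fluorescence near 667 nm and signal to noise of each spot.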 To be noted: higher = more signal.
Assay [11] has as its system Plasmodium falciparum Sir2 (PF13_0152, Sir2A). Kind of assay: pfSir2 binders on small-molecule microarrays, primary screen, biochemical, small-molecule microarray, 635 nm fluorescence (AID 1098).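 Further: score merges spot fluorescence intensity with its signal-to-noise ratio.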 Particulars: small-molecule microarray binding, fluorescence 635 nm; higher = more signal.
Assay [12] is described as follows: small-molecule microarray binders of probe aDKK1, primary screen, biochemical, biotinylated probe, 635/667 nm fluorescence (AID 1099).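 Further: score merges 667nm spot fluorescence with signal to noise across triplicate slides; reference of the scale not given here.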 Particulars: higher = more signal.
The nature of assay [13]: small-molecule microarray binders of probe aCHRDL2, primary screen, biochemical, biotinylated probe, 635/667 nm fluorescence (AID 1100). Particulars: higher = more signal.
The nature of assay [14]: splicing luciferase reporter signal modulators, primary screen, spliceosome inhibition project, cell-based, HEK293, splice +/- reporter (AID 1101).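 Further: HEK293 cells carrying a splicing-competent luciferase reporter gene; test concentration not given here.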 Particulars: luminescence, 24 h, higher = more signal, called active from +8 up or from −8 down. (A reporter such as luciferase makes a cellular process visible.)
The target of assay [15] is Fibroblast growth factor 10 (Homo sapiens) (UniProt O15520). Kind of assay: FGF10 binders on small-molecule microarrays, primary screen, biochemical, small-molecule microarray, 635 nm fluorescence (AID 1102). Particulars: FGF10 binding, fluorescence 635 nm, higher = more signal.
Fibroblast growth factor 10 (Homo sapiens), sequence (O15520 whole entry, looked up): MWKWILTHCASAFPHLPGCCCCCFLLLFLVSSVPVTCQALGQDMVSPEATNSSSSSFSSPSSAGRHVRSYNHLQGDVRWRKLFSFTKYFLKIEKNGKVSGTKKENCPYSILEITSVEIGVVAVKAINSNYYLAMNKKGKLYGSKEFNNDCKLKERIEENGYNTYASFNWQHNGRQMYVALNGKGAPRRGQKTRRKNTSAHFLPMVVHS
Assay [16] has as its system glycogen synthase kinase-3 (GSK3A per assay name; protocol says GSK3B). Kind of assay: GSK3 binders on small-molecule microarrays, primary screen, biochemical, small-molecule microarray, 635 nm fluorescence, GSK3A (AID 1103). Further: the record names both GSK3A and GSK3B. Particulars: small-molecule microarray binding, fluorescence 635 nm; higher = more signal.
In assay [17] the target is Epidermal growth factor receptor (Homo sapiens) (UniProt P00533). In words: EGFR binders on small-molecule microarrays, primary screen, biochemical, small-molecule microarray, 635 nm fluorescence (AID 1104).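 Further: score merges 667 nm emission intensity with spot signal to noise over triplicate slides.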 Particulars: EGFR binding, higher = more signal.
Epidermal growth factor receptor (Homo sapiens), sequence (P00533 whole entry, looked up): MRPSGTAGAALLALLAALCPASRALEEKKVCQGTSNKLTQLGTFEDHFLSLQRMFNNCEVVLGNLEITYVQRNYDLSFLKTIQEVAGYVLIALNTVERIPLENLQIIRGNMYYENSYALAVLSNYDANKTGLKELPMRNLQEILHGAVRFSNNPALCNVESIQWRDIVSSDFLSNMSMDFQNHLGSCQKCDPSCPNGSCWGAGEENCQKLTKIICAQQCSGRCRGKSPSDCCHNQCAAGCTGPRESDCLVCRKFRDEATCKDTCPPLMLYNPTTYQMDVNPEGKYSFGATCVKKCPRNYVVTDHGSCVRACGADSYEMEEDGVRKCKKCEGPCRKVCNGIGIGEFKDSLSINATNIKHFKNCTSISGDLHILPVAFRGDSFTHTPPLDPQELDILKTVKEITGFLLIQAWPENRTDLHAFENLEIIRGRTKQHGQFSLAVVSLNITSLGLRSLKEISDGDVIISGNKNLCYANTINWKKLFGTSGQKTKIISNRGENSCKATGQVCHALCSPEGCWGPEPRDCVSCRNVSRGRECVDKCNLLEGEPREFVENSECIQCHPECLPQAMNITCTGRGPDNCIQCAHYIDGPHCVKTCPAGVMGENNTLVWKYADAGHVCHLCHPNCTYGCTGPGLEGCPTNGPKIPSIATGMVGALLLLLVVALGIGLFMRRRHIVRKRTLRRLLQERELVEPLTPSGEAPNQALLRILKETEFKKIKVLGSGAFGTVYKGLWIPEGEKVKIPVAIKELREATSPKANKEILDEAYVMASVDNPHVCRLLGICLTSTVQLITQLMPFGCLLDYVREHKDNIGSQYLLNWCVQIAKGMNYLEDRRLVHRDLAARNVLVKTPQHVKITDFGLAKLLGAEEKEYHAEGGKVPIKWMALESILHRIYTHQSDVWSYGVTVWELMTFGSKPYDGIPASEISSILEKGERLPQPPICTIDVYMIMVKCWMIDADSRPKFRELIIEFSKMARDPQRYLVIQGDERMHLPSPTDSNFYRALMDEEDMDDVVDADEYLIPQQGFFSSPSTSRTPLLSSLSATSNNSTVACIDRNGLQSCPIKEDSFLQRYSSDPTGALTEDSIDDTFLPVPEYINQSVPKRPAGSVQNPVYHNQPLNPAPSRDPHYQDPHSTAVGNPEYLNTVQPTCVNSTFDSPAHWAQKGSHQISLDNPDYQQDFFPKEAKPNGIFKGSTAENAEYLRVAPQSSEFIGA
Assay [18] has as its target Follistatin-related protein 3 (Homo sapiens) (UniProt O95633). In words: FSTL3 binders on small-molecule microarrays, primary screen, biochemical, small-molecule microarray, 635 nm fluorescence (AID 1105).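 Further: score merges emission near 667 nm and signal to noise per printed spot across three slides.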 Particulars: FSTL3 binding, higher = more signal.
Assay [19] addresses Dickkopf-related protein 1 (Homo sapiens) (UniProt O94907). In words: DKK1 binders on small-molecule microarrays, primary screen, biochemical, small-molecule microarray, 635 nm fluorescence scan (AID 1106).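 Further: score merges emission near 667 nm with signal to noise over three replicate slides.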 To be noted: DKK1 binding, higher = more signal.
In assay [20] the test system is Inhibin beta A chain (activin A). In words: INHBA (activin A) binders on microarrays, primary screen, biochemical, small-molecule microarray, 635 nm fluorescence scan (AID 1107).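 Further: mouse activin A protein probed at 4.33 µg/mL on printed slides; score merges bound-protein fluorescence near 667 nm with spot signal-to-noise.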 Particulars: small-molecule microarray binding, higher = more signal.

The source made the active and inactive calls.

Dickkopf-related protein 1 (Homo sapiens), sequence (O94907 whole entry, looked up): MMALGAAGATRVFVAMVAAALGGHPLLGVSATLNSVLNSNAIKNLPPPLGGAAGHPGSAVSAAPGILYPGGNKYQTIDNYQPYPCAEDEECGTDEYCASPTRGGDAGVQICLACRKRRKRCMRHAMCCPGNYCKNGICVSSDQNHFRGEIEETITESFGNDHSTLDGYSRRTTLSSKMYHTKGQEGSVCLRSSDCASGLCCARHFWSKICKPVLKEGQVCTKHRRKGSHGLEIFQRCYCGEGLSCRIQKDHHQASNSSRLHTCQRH
Follistatin-related protein 3 (Homo sapiens), sequence (O95633 whole entry, looked up): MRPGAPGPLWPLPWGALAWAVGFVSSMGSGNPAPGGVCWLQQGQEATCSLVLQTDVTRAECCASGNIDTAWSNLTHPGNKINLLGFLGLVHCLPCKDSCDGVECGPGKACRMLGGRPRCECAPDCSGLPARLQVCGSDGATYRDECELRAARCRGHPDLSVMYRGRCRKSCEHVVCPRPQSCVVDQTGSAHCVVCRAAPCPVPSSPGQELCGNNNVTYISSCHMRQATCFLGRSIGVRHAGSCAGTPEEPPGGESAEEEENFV
Torsin-1A-interacting protein 2 (Homo sapiens), sequence (Q8NFQ8 whole entry, looked up): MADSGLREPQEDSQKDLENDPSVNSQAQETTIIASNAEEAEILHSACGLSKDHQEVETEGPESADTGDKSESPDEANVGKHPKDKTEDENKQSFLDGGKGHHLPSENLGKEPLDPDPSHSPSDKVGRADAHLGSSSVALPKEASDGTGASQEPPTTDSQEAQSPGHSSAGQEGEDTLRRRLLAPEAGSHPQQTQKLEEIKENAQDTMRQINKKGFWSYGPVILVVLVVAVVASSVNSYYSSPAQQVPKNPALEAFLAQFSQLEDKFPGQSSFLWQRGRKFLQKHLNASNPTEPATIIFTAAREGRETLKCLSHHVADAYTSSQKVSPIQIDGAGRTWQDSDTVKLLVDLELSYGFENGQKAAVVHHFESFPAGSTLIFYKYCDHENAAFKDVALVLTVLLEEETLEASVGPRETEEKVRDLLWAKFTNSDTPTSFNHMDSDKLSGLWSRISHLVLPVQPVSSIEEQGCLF

Take `COc1ccc([Si](C)(C)[C@@H]2[C@@H](CCn3cc([C@H](O)c4ccccc4)nn3)O[C@]3(C(=O)N(Cc4ccc(N5CCOC5=O)cc4)c4ccccc43)[C@H]2C)cc1`: the composite z-score in assay [1] is 1.55; in assay [5], 0.995; in assay [7], 0.047; in assay [8] it was 1.01; in [9] it was 1.12; in assay [10] it was 0.0711. For the same molecule, the composite z-score was 0.972 in assay [11]; -0.168 in [12]; -0.528 in [13]; 0.953 in assay [15]; 0.426 in assay [16]; 0.664 in [17]. Further, the figures for the composite z-score in assay [18], in [19] and in assay [20] were 1.02, 0.757 and 0.504, respectively. For the same molecule, the z-score in [2] is -0.113 (inactive); in [3] it was 0.984 (inactive); in [4], 2.04 (inactive); in assay [6] it was 1.87 (inactive); in assay [14] it was -0.242 (inactive).
For the molecule `[N-]=[N+]=Nc1ccccc1C[C@]1(C(=O)NCc2ccccc2)N=C(c2ccc(OCCCO)cc2)O[C@H]1c1ccccc1`, the composite z-score in assay [1] turned out to be 1.56; in assay [5], 3.34; in assay [7] it was 0.206; in assay [8], 0.383; in [9] it was 1.12; in [10] it was 0.048. The composite z-score was 1.13 in assay [11]; 0.966 in assay [12]; 1.01 in [13]; 1.09 in [15]; -0.235 in [16]; -0.269 in assay [17]. Also, the composite z-score in assay [18] is 0.461; in assay [19], -0.684; in assay [20] it was 0.784. Also, the z-score in [2] was -0.623 (inactive); in assay [3], 0.69 (inactive); in assay [4], 17.8 (active); in assay [6] it was 0.7 (inactive); in assay [14] it was 0.843 (inactive).
Consider `CCCCN1CC=CC23O[C@@H]4/C=C\CCC(C)OC(=O)C4[C@H]2C(=O)N(CCCCCCO)[C@@H]3C1=O` (stereo not given in full), for which the composite z-score in assay [1] is -0.969; in assay [5] it was 1.4; in assay [7], -0.212; in [8] it was -0.806; in assay [9] it was -0.407; in assay [10], -0.313. The composite z-score in assay [11] is 0.906; in assay [12], -0.264; in assay [13], 0.402; in [15] it was 0.107; in assay [16] it was -0.782; in assay [17], -0.63. In addition, the composite z-score is -1.04 in assay [18], -0.842 in assay [19] and 0.703 in assay [20]. Besides, the z-score was -0.287 (inactive) in assay [2]; -0.737 (inactive) in [3]; 0.045 (inactive) in [4]; 0.272 (inactive) in assay [6]; 0.142 (inactive) in assay [14].
Regarding `COc1ccc([Si](C)(C)[C@H]2[C@H](CC(=O)N3Cc4ccccc4C[C@H]3CO)O[C@@]3(C(=O)N(Cc4cccc(N5CCCCC5=O)c4)c4ccccc43)[C@@H]2C)cc1`, the composite z-score in [1] was 1.29; in assay [5] it was 1.79; in assay [7], 0.02; in assay [8], 1.02; in assay [9], 1.09; in assay [10], -0.0471. In addition, the composite z-score was 1.2 in assay [11]; -0.205 in assay [12]; -0.181 in assay [13]; 1.14 in [15]; 0.262 in assay [16]; 0.795 in assay [17]. Moreover, the values for the composite z-score in [18], in assay [19] and in assay [20] were 1.27, 1.12 and 0.94, respectively. Moreover, the z-score is -2.19 (inactive) in [2]; 0.522 (inactive) in [3]; 0.925 (inactive) in assay [4]; -0.0352 (inactive) in assay [6]; -0.519 (inactive) in assay [14].
`CCOC(=O)[C@H]1C/C=C/C[C@H](C(=O)OCC)C(=O)O[C@H]2[C@@H](OC)O[C@H](CO)[C@@H](OC(=O)CCc3ccccc3)[C@@H]2OC1=O`: the composite z-score in [1] is 0.182; in [5], 0.0772; in assay [7], -0.132; in assay [8], 0.0226; in assay [9], 0.01; in [10] it was -0.314. Further, the composite z-score in assay [11] was 0.254; in [12], -0.41; in assay [13] it was 0.128; in assay [15] it was -0.785; in assay [16] it was -1.46; in [17], -0.741. The composite z-score in [18] was -1.53; in [19], -0.315; in assay [20], 0.334. For the same molecule, the z-score is 0.491 (inactive) in [2]; -1.29 (inactive) in [3]; 15.2 (active) in [4]; -0.677 (inactive) in [6]; -0.389 (inactive) in assay [14].
Turning to `CC(C)(C)OC(=O)CC[C@]1(C(=O)O)N=C(c2ccc(OCCCO)cc2)O[C@H]1c1ccccc1`, the composite z-score in assay [1] is -0.147; in assay [5] it was 2.2; in assay [7], -0.0226; in assay [8], -0.0257; in [9], 0.154; in [10] it was -0.0485. Moreover, the composite z-score is 1.14 in assay [11]; 0.191 in assay [12]; 0.542 in [13]; -0.272 in assay [15]; -0.406 in assay [16]; -0.329 in assay [17]. Further, the composite z-score in assay [18] is -0.121; in assay [19], -0.517; in assay [20], 0.734. In addition, the z-score in assay [2] was -0.627 (inactive); in assay [3], -0.573 (inactive); in assay [4], -1.97 (inactive); in assay [6], 0.461 (inactive); in assay [14], -1.32 (inactive).
